Assay results from ChEMBL document CHEMBL1961873, “Compounds: GSK PKIS; Assays: Nanosyn kinase panel” (2012).
Several values for one entry are separate records, joined by “and”; a condition that tells them apart may be missing. Equal entries are not always repeated.

Columns and labels:
[1] = tested on: Proto-oncogene tyrosine-protein kinase receptor Ret (Homo sapiens), P07949 [Y791F]; settings: at 1 µM
[2] = biological target: Macrophage-stimulating protein receptor (Homo sapiens) (UniProt Q04912); settings: at 0.1 µM
[3] = biological target: Macrophage-stimulating protein receptor (Homo sapiens) (UniProt Q04912); settings: at 1 µM
[4] = biological target: Proto-oncogene tyrosine-protein kinase ROS (Homo sapiens) (UniProt P08922); settings: at 0.1 µM
[5] = biological target: Proto-oncogene tyrosine-protein kinase ROS (Homo sapiens) (UniProt P08922); settings: at 1 µM
[6] = biological target: Proto-oncogene tyrosine-protein kinase Src (Homo sapiens) (UniProt P12931); settings: at 0.1 µM
[7] = biological target: Proto-oncogene tyrosine-protein kinase Src (Homo sapiens) (UniProt P12931); settings: at 1 µM
[8] = biological target: Tyrosine-protein kinase Srms (Homo sapiens) (UniProt Q9H3Y6); settings: at 0.1 µM
[9] = biological target: Tyrosine-protein kinase Srms (Homo sapiens) (UniProt Q9H3Y6); settings: at 1 µM
[10] = biological target: Tyrosine-protein kinase SYK (Homo sapiens) (UniProt P43405); settings: at 0.1 µM
[11] = biological target: Tyrosine-protein kinase SYK (Homo sapiens) (UniProt P43405); settings: at 1 µM
[12] = biological target: T1, Tyrosine-protein kinase Tec (Homo sapiens) (UniProt P42680); settings: at 0.1 µM
T1 sequence (whole entry): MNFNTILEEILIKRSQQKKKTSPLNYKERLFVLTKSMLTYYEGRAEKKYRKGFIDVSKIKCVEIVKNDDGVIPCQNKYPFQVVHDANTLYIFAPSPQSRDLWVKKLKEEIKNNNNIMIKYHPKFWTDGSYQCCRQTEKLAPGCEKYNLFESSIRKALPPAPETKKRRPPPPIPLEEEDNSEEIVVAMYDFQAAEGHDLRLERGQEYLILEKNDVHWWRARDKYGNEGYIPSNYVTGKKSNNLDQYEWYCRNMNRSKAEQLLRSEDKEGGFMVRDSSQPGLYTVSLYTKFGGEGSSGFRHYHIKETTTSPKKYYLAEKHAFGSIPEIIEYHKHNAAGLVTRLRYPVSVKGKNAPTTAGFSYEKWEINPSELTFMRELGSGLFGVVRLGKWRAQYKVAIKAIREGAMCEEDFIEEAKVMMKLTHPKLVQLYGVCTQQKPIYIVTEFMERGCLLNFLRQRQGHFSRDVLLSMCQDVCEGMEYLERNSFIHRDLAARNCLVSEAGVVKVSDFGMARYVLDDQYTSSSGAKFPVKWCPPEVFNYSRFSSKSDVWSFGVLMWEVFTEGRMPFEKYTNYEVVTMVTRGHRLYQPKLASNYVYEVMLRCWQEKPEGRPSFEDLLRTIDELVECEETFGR

[13] = biological target: T1, Tyrosine-protein kinase Tec (Homo sapiens); settings: at 1 µM
[14] = biological target: Angiopoietin-1 receptor (Homo sapiens) (UniProt Q02763); settings: at 0.1 µM
[15] = biological target: Angiopoietin-1 receptor (Homo sapiens) (UniProt Q02763); settings: at 1 µM
[16] = biological target: T2, Non-receptor tyrosine-protein kinase TNK1 (Homo sapiens) (UniProt Q13470); settings: at 0.1 µM
T2 sequence (whole entry): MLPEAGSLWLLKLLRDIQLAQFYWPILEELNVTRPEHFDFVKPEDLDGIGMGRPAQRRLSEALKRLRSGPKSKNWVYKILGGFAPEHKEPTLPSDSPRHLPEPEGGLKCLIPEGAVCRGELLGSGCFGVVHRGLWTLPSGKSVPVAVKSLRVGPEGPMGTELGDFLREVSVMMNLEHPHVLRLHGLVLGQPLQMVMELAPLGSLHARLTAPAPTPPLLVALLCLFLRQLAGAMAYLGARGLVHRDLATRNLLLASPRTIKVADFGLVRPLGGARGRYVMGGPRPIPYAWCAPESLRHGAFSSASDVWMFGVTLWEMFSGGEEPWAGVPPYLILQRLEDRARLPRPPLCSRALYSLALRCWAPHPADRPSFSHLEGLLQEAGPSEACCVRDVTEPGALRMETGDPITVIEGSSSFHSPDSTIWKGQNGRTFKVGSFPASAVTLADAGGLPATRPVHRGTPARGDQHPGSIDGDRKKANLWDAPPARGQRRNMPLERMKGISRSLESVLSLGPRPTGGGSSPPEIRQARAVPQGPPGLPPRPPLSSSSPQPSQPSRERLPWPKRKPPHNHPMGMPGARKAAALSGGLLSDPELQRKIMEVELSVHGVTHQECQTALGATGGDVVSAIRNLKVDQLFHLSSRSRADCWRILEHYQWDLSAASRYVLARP

[17] = biological target: T2, Non-receptor tyrosine-protein kinase TNK1 (Homo sapiens); settings: at 1 µM
[18] = biological target: Activated CDC42 kinase 1 (Homo sapiens) (UniProt Q07912); settings: at 0.1 µM
[19] = biological target: Activated CDC42 kinase 1 (Homo sapiens) (UniProt Q07912); settings: at 1 µM
[20] = biological target: High affinity nerve growth factor receptor (Homo sapiens) (UniProt P04629); settings: at 0.1 µM;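 also: each value is a mean of replicate percent inhibition readings against TRKA kinase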
Chain of High affinity nerve growth factor receptor (Homo sapiens) (P04629 33-796 limits assumed): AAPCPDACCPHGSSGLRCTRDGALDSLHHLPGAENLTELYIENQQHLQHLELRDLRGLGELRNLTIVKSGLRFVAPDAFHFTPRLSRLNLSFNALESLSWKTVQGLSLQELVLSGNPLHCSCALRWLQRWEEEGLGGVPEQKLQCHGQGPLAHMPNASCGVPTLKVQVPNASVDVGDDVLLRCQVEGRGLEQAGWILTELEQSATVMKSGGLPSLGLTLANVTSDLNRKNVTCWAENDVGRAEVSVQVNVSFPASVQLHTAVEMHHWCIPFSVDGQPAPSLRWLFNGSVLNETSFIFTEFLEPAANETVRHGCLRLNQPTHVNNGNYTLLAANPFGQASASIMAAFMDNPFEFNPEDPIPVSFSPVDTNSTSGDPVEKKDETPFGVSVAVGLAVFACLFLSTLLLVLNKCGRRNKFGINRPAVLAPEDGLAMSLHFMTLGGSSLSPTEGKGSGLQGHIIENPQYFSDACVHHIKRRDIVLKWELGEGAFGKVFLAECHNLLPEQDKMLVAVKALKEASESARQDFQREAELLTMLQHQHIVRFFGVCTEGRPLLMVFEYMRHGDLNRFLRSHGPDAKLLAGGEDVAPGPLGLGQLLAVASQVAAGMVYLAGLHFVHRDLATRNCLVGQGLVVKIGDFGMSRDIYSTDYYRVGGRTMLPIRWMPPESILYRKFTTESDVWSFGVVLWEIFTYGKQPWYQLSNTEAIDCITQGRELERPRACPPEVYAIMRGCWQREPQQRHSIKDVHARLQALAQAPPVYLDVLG

Chain of Angiopoietin-1 receptor (Homo sapiens) (Q02763 whole entry): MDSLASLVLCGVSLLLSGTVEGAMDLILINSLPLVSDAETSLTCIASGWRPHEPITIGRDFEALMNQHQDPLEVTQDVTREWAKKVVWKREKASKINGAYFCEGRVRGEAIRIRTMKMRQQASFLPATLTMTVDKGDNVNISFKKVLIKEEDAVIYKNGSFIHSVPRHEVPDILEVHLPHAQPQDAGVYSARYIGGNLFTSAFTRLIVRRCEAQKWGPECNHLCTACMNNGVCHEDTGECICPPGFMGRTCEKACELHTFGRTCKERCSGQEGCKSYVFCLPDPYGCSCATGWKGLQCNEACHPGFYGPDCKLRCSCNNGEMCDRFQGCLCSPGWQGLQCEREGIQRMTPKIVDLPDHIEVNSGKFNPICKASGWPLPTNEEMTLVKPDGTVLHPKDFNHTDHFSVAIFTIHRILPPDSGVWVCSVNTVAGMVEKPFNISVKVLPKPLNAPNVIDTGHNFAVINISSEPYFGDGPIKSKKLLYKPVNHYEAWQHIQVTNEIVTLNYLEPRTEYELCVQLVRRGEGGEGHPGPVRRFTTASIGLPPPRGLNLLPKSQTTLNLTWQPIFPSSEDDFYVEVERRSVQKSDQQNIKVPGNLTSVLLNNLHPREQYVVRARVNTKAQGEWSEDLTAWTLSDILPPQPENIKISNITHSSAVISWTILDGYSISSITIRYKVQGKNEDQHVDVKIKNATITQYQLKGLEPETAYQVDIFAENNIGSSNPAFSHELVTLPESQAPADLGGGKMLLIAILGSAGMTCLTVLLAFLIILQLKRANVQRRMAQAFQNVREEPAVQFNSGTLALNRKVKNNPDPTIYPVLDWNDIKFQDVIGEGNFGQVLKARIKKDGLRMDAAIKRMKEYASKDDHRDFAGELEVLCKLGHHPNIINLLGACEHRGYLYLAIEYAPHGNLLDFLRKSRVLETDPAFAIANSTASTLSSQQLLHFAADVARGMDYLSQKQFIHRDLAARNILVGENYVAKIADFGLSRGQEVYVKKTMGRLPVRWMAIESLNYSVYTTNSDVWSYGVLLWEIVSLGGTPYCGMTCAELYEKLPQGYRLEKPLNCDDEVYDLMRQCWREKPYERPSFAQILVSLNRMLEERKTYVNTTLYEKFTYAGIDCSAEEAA
Chain of Proto-oncogene tyrosine-protein kinase Src (Homo sapiens) (P12931 2-536 limits assumed): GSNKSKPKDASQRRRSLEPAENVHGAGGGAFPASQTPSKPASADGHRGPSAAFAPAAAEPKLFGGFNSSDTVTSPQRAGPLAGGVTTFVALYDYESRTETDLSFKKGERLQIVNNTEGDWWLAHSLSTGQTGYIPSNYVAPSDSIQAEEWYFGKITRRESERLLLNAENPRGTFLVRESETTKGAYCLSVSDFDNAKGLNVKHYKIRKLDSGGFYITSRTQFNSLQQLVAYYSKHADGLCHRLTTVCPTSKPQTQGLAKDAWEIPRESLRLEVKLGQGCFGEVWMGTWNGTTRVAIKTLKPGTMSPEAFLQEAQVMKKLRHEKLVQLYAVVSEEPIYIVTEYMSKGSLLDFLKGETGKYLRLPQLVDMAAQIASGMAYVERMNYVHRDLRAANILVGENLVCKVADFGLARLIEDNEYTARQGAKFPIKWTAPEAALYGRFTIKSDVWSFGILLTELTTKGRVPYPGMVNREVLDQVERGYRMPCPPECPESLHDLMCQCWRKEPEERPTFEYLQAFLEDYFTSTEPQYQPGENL
Chain of Tyrosine-protein kinase Srms (Homo sapiens) (Q9H3Y6 whole entry): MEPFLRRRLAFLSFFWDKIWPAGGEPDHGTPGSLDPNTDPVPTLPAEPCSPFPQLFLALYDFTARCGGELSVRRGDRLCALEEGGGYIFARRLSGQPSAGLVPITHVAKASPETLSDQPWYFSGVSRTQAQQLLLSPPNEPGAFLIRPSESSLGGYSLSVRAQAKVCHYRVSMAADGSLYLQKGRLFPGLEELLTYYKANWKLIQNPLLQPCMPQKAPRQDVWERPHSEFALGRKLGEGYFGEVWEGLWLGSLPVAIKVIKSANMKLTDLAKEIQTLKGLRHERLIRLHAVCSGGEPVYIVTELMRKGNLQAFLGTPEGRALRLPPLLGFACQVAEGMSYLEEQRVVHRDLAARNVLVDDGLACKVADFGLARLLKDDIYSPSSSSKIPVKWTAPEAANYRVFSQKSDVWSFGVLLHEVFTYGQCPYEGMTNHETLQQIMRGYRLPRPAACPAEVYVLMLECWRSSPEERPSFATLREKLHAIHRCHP
Chain of Proto-oncogene tyrosine-protein kinase receptor Ret (Homo sapiens), P07949 [Y791F] (P07949 whole entry Y791F): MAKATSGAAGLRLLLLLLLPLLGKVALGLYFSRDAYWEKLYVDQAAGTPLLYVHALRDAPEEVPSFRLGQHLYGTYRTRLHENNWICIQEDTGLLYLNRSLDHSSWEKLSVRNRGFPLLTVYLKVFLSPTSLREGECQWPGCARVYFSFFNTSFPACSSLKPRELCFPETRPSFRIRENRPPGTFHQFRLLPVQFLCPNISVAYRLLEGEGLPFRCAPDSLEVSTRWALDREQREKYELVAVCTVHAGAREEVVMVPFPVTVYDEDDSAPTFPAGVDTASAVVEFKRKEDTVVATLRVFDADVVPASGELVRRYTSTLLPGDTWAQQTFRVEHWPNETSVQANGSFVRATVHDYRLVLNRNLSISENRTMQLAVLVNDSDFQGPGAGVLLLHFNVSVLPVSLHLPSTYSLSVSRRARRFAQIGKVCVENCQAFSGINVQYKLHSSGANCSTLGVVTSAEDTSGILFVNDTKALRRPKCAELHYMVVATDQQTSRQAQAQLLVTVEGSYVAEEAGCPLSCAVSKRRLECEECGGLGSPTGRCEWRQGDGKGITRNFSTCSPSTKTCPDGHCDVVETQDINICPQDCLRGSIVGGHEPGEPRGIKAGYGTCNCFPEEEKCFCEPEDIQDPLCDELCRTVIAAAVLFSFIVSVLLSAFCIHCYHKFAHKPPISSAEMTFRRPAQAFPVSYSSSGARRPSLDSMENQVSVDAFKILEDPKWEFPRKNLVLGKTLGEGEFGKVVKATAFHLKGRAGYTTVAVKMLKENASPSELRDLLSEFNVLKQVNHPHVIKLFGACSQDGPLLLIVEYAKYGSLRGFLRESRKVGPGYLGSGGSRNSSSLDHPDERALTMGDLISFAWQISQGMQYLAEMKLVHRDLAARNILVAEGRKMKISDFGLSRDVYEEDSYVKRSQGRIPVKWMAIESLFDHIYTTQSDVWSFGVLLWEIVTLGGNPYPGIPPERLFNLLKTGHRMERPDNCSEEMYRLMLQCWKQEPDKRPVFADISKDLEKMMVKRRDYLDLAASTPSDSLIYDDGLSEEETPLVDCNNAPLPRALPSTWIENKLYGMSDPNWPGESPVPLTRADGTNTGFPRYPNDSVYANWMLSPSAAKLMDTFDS
Chain of Activated CDC42 kinase 1 (Homo sapiens) (Q07912 whole entry, looked up): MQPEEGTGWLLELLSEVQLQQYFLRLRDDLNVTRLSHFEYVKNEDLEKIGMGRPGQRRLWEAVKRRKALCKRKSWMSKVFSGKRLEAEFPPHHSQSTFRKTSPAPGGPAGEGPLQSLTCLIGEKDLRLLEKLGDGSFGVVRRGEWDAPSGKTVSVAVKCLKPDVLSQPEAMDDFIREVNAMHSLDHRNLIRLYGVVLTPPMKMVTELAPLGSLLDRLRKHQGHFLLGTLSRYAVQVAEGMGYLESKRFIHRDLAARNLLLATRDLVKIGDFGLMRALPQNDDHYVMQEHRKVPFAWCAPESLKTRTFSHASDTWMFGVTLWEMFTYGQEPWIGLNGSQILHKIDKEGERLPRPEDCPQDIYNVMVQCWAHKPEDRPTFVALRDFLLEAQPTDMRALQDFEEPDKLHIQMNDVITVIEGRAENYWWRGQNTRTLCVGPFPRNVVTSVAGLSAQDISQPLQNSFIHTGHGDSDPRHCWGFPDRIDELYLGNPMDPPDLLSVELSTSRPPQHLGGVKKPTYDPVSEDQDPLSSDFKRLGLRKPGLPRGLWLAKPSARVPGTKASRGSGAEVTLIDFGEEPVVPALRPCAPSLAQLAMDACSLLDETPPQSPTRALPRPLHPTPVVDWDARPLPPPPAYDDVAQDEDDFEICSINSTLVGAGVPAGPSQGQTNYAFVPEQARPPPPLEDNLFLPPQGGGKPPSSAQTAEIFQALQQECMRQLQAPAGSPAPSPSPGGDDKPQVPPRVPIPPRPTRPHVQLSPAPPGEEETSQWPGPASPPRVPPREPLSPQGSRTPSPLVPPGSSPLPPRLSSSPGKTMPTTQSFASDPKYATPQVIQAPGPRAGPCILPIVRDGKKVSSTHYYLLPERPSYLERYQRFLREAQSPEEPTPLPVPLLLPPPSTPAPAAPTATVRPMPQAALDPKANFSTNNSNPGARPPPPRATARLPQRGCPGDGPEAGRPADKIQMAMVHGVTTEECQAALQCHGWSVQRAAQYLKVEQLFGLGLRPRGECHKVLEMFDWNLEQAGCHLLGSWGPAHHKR

Row | Compound | inhibition [1] | inhibition [2] | inhibition [3] | inhibition [4] | inhibition [5] | inhibition [6] | inhibition [7] | inhibition [8] | inhibition [9] | inhibition [10] | inhibition [11] | inhibition [12] | inhibition [13] | inhibition [14] | inhibition [15] | inhibition [16] | inhibition [17] | inhibition [18] | inhibition [19] | inhibition [20]
1 | Fc1cccc(COc2ccc(Nc3ncncc3C#Cc3ccccc3)cc2Cl)c1 | 15.1% | 1.12% | 1.28% | 7.63% | 4.43% | 4.7% | 9.06% | -1.92% | -0.3% | -5.72% | -0.97% | 4.69% | 4.11% | 1.87% | 2.11% | 1.37% | 9.13% | 1.84% | 3.24% | 2.85%
2 | CN(C)CCNC(=O)Nc1ccc(N(C)c2ccnc(Nc3ccc(CS(C)(=O)=O)cc3)n2)cc1 | 23.3% | 3.87% | 7.76% | 15.3% | 78% | 4.55% | 14.4% | -2.02% | -0.56% | -4.06% | -4.22% | 5.73% | 14.7% | 2.91% | 12.6% | 12.7% | 47.1% | 1.49% | 4.15% | 1.76%
3 | O=C(O[C@H]1CN[C@H](C#Cc2cc3ncnc(Nc4ccc(OCc5cccc(F)c5)c(Cl)c4)c3s2)C1)N1CCOCC1 | 7.29% | 1.25% | 12.9% | 6.55% | 8.8% | -0.25% | 11.3% | -2.71% | -2.76% | -7% | -2.54% | 5.08% | 4.41% | 2.8% | 7.75% | 4.45% | 21.9% | 2.09% | 2.88% | 1.47%
4 | CN1CCC(C(=O)Nc2n[nH]c3nc(-c4ccc(O)cc4)c(Br)cc23)CC1 | 20.8% and 5.43% | -1.02% and 7.11% | 6.18% and 11.8% | 5.2% and 4.89% | 10.4% and 1.96% | 6.76% and 6.26% | 9.87% and 8.29% | -2.12% and 1.04% | -1.75% and -1% | -0.18% and 0.92% | -0.04% and 0.42% | -1.21% and 2.96% | 1.24% and 2.96% | 3.01% and 5.98% | 7.84% and 7.69% | 3.57% and 0.52% | 6.51% and 6.06% | 0.92% and 0.24% | 1.76% and 1.56% | 1.13% and 2.68%
5 | CCS(=O)(=O)c1ccc(OC)c(Nc2ncc(-c3cccc(C(C)=O)c3)o2)c1 | 39.2% | -2.76% | 3.79% | 3.34% | 16.5% | 16.3% | 70.7% | 0.94% | 17.7% | -5.14% | -2.16% | 6.22% | 26.6% | 2.09% | 9.26% | 15.3% | 66.9% | 1.65% | 6.5% | 4.29%
6 | Cc1nnc(-c2cccc(-c3ccc(C(=O)NCC4CC4)cc3)c2)o1 | 14.4% | 3.19% | 8.29% | 5.45% | 6.04% | 12.5% | 10.2% | -2.52% | 2.96% | -3.49% | -0.72% | 5.71% | 6.71% | 2.51% | 2.87% | 2.91% | 11.3% | 1.67% | 2.25% | 3.31%
7 | CC(C)c1ccc(-c2cc(-c3c[nH]nc3-c3ccccn3)ccn2)cc1 | 4.31% | -5.99% | 3.62% | 2.06% | 1.81% | 1.53% | 0.23% | 0.28% | -0.57% | 2.53% | 1.09% | 2.3% | 2.11% | 4.71% | 6.64% | 0.85% | -0.32% | 0.23% | 0.19% | 0.99%
8 | CN1CCN(Cc2ccc(-c3cc4ncnc(Nc5ccc(OCc6cccc(F)c6)c(Cl)c5)c4s3)o2)CC1 | 11.4% and 17.4% | 3.2% and 3.55% | 10.2% and 6.54% | 3.07% and 6.46% | 6.26% and 12.4% | 4.74% | 13.4% and 18.3% | -1.16% and -1.22% | 0.02% and -0.37% | 0.19% and -1.76% | -0.79% and 0.39% | 0.53% and 4.75% | 4.67% and 6.65% | 4.14% and 4.04% | 16.7% and 17.8% | 2.88% and 6.1% | 18.5% and 23.1% | 1.15% and 2.06% | 2.33% and 3.5% | 1.64% and -0.7%
9 | Fc1ccc(Nc2nccc(-c3c(-c4ccc(C(F)(F)F)cc4)nn4ncccc34)n2)cc1F | 4.13% | -2.05% | 4.5% | 6.56% | 8.15% | -0.44% | 6.45% | 0.3% | -1.61% | -5.43% | -0.68% | 4.32% | 6.72% | 1.72% | 1.95% | 3.85% | -0.46% | 1.2% | 0.83% | 2.39%
10 | Cc1cc(O)cc(C)c1/C=C/c1cncc(C(N)=O)c1 | 8.63% | 1.41% | 4.46% | 4.48% | 6.31% | 5.55% | 54.2% | 5.08% | 31.6% | -0.5% | 0.5% | 5.81% | 32.2% | 2.45% | 5.29% | 4.23% | 14.4% | 1.58% | 6.06% | 4.13%
11 | COc1ccccc1-c1cc(/C=C2\C(=O)Nc3ncc(Br)cc32)cc(Br)c1O | 13.2% | 2.48% | 7.63% | 7.94% | 26.1% | 4.87% | 17.1% | 2.16% | 14.7% | -6.56% | -0.96% | 4.41% | 10.3% | 4.42% | 6.14% | 40.2% | 80.4% | 1.04% | 0.66% | 9.43%
12 | N#Cc1ccc2c(-c3ccnc(NC4CC4)n3)c(-c3ccc(F)cc3)nn2c1 | 10.8% | 2.34% | 0.41% | 1.21% | 1.91% | 2.91% | 3.58% | 0.49% | -0.99% | 0.61% | -1.91% | -0.44% | 3.17% | 1.54% | 3.72% | -0.18% | 1.77% | 0.77% | 1.6% | -1.05%
13 | COC(=O)Nc1nc2ccc(Oc3ccc(NC(=O)Nc4cc(C(F)(F)F)ccc4F)cc3)cc2s1 | 83.2% | 1.92% | 1.28% | 1.61% | 7.35% | 0.46% | 26.9% | 0.28% | -0.86% | 0.09% | 0.26% | 1.25% | -0.83% | 50.8% | 78% | 11.5% | 27.2% | 0.46% | 1.35% | 24.2%
